Compound activity from PubChem.
Sampled rows, rich in hits. Any-hit rate of the full collection: about 2.5%.
MEKK3 PB1 HTS = MEKK3-MEK5 PB1 interaction, increase or decrease | Q99759 | bead-based flow cytometry, Alexa488-MEK5 binding to MEKK3; actives lie on both sides; 0 = blocked by unlabeled MEK5, 100 = vehicle | binding response (% of control), % at 10 µM | 290,000 compounds, 1.4% hits | AID 1529;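 active = binding response more than 3 SD above or below the average of its plate-row segment, actives on both sides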;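 note: Alexa488 bead fluorescence after subtracting the streptavidin-only scavenger bead signal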
MEKK2wt PB1 HTS = raises or lowers MEK5 binding to wildtype human MEKK2 PB1 domain; 290,000 compounds, 1.1% hits; binding response (% of control), % at 10 µM; Q9Y2U5; bead flow cytometry, Alexa488-MEK5 binding to MEKK2 WT; actives lie on both sides; in the data active = binding response below about 67% or above about 130%
UBC13 inh = blocks human UBC13 polyubiquitin chain formation; 330,000 compounds, 0.47% hits; inhibition, % at 20 µM; P61088; TR-FRET; in the data active = inhibition above about 45%, passing the limit was not always enough
Target sequence (P61088 whole entry, looked up): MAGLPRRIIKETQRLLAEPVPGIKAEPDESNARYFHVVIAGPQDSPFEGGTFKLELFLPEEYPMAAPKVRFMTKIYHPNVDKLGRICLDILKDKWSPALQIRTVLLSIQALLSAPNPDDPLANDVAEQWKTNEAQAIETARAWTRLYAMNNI
MEKK2mut PB1 HTS = signal of MEK5 binding to mutant human MEKK2 PB1 domain | bead flow cytometry, Alexa488-MEK5 binding to MEKK2 mutant | percent response, % at 10 µM | 290,000 compounds, 0.35% hits | AID 1530; in the data active = percent response above about 24%, passing the limit was not always enough
Rce1 inhib = blocks yeast Ras-converting enzyme; yeast membranes, quenched prenylated peptide cleavage fluorescence; 290,000 compounds, 0.27% hits; calls only;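 active = fall in fluorescence gain of 50% or more versus controls, with final raw signal at or below 3038400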;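 note: plate controls were neutral control wells for no effect and wells lacking membranes for full effect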
Target sequence (Q03530 whole entry, looked up): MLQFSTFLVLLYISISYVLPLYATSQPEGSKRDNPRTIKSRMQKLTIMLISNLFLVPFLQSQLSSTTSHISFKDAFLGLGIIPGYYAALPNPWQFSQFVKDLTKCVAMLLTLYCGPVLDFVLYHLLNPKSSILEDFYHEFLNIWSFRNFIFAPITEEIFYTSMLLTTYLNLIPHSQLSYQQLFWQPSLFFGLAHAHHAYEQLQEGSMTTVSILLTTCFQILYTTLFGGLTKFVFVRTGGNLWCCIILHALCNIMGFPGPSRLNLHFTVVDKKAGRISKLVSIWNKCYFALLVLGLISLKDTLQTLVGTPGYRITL
MEKK2wt confirm = raises or lowers MEK5 binding to wildtype human MEKK2, retest | shares compounds with MEKK3 PB1 HTS | AID 1892 | 5,900 compounds, 2.4% hits | bead flow cytometry, Alexa488-MEK5 binding to MEKK2 WT; actives lie on both sides | binding response (% of control), % at 10 µM; in the data active = binding response below about 16% or above about 210%; inactive = in between
MEKK2mut-MEK5 = signal of MEK5 binding to mutant human MEKK2, retest. shares compounds with MEKK3 PB1 HTS. bead flow cytometry, Alexa488-MEK5 binding to MEKK2 mutant. percent response, % at 10 µM. 5,900 compounds, 2% hits. AID 1893; in the data active = percent response mostly above about 71%, no sharp cut-off; inactive = mostly below about 38%;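 note: higher means compound restores mutant binding toward wildtype level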
MEKK3-MEK5 inh = confirmation of inhibitors of MEK5 binding to human MEKK3; shares compounds with MEKK3 PB1 HTS; bead flow cytometry, Alexa488-MEK5 binding to MEKK3; hits give low values; binding response (% of control), % at 10 µM; 5,900 compounds, 1.8% hits; AID 1894;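 active = binding response below 72% of control, or above a set upper limit, though filed actives all read lower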;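 note: 100% = DMSO only wells and 0% = binding blocked by excess unlabeled MEK5; lower values mean stronger disruption of MEK5 binding to MEKK3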
The depositor's hits bear a star; i = inactive; x = not tested or not shown; + = active, no number; [ ] = dose if it differs, or a comment.

SMILES | MEKK3 PB1 HTS | MEKK2wt PB1 HTS | UBC13 inh | MEKK2mut PB1 HTS | Rce1 inhib | MEKK2wt confirm | MEKK2mut-MEK5 | MEKK3-MEK5 inh
Cc1ccc(-c2nn3c(C)nnc3s2)cc1NCc1c(F)cccc1Cl | 50*[inhibitor] | 50*[inhibitor] | 21 | -42 | i | 91 | -13 | 97
NC(=O)CSc1nc2cc([N+](=O)[O-])ccc2n1-c1cccc(C(F)(F)F)c1 | 133* | 109 | 4 | 1 | i | 106 | 4 | 106
CCC1CCCCN1CCCNC(=O)c1ccc2c(c1)NC(=O)CS2 (stereo unspecified) | 101 | 116 | 2 | 4 | i | x | x | x
CCCOC(=O)CC1C(=O)NCCN1C(=O)OC(C)(C)C (stereo unspecified) | 39*[inhibitor] | 48 | 23 | -18 | i | 103 | -1 | 102
CCN1/C(=C\C=C2\C(=O)N(C)C(=S)N2C)Sc2ccccc21 | 95 | 87 | -84 | -11 | i | x | x | x
CCOC(=O)C(NC(=O)c1ccccc1Cl)(Nc1ccc(C)c(C)c1)C(F)(F)F (stereo unspecified) | 120 | 102 | -12 | -1 | i | x | x | x
COc1ccc(S(=O)(=O)N2CC(O)C[C@H]2C(=O)OCC(=O)N2CCCCCC2)cc1 (stereo partly specified) | 107 | 95 | -10 | 6 | i | x | x | x
O=c1oc2ccccc2c(Nc2ccc3ncccc3c2)c1[N+](=O)[O-] | 147* | 109 | -11 | 1 | i | 97 | -3 | 99
Cc1cccc(-c2ccc(NC(=O)C3CCN(CC4CC4)CC3)cc2)c1 | 121 | 159* | 24 | 35* | i | 134 | 28 | 102
COc1ccc(NC(=O)c2cc(-c3cc(C)cc(C)c3O)n[nH]2)cc1Cl | 107 | 167* | -18 | 9 | i | 150 | 16 | 102
COc1ccc(C(C)=O)c(Oc2ccc(S(=O)(=O)N3CCOCC3)cn2)c1 | x | x | -3 | x | x | x | x | x
CCOc1cc(/C=C2/SC(=S)N(Cc3ccccc3)C2=O)ccc1O | 96 | 61*[inhibitor] | -46 | -4 | i | 84 | -6 | 101
O=C(Nc1nnc(-c2ccc3c(c2)CCCC3)o1)c1c(F)cccc1F | 68*[inhibitor] | 86 | -11 | -3 | i | 102 | 3 | 108
Cc1cc(C(=O)CN2CCCC(C)C2)c(C)n1-c1ccc(F)cc1 (stereo unspecified) | 103 | 111 | -5 | 24 | i | x | x | x
COc1ccc(N2C(=O)/C(=C/c3ccc([N+](=O)[O-])cc3)N=C2C)c(OC)c1 | 105 | 91 | -7 | 6 | i | x | x | x
CCn1c(C)nc2cc(C(=O)NNC(=S)Nc3ccc(Cl)cc3)ccc21 | 25*[inhibitor] | 19*[inhibitor] | -5 | -13 | i | 97 | 5 | 101
NC(=O)c1nsc(C(=O)N(c2cccc(F)c2)C(C(=O)NCC2CCCO2)c2ccc3ncccc3c2)c1N (stereo unspecified) | 103 | 100 | 33 | 2 | i | x | x | x
O=C(O)c1c[nH]c2c(C(F)(F)F)cccc2c1=O | 104 | 102 | 9 | 0 | i | x | x | x
COc1ccc(S(=O)(=O)N(C)CC(=O)NCc2ccco2)cc1OC | 99 | 97 | -1 | -3 | i | x | x | x
COc1ccc(-c2csc3nc(-c4cccnc4)nc(Cl)c23)cc1OC | 145* | 105 | 5 | 1 | i | 105 | 10 | 109
CC(=O)c1cccc(NC(=O)Cn2nc(-c3ccc(Cl)cc3)ccc2=O)c1 | 97 | 86 | -17 | -9 | i | x | x | x
O=C(O)c1ccc(CP(=O)(c2ccccc2)c2ccccc2)cc1 | 122* | 123 | -12 | 11 | i | 105 | 5 | 105
CNC(=S)N/N=C/c1ccccc1Cl | 142* | 108 | -10 | 0 | i | 102 | -1 | 102
CCOC(=O)CCSc1nc(C)c2cc(OC)ccc2n1 | 72*[inhibitor] | 90 | 9 | 2 | i | 80 | -17 | 76
O=C(Nc1cccc(-c2csc(Nc3ccc(Cl)cc3)n2)c1)c1ccccc1 | 112 | 106 | -12 | 5 | i | x | x | x
SMILES | MEKK3 PB1 HTS | MEKK2wt PB1 HTS | UBC13 inh | MEKK2mut PB1 HTS | Rce1 inhib | MEKK2wt confirm | MEKK2mut-MEK5 | MEKK3-MEK5 inh
O=C(Nc1ccc(Oc2ccccc2)nc1)C1CCCCN1Cc1ccc(OCCO)cc1 (stereo unspecified) | 108 | 110 | 3 | 15 | i | x | x | x
CC(=O)N1CCN(Cc2nc3cc(NC(=O)c4ccccc4)ccc3n2C)CC1 | 103 | 108 | -2 | -4 | i | x | x | x
Cc1cc(C)c(S(=O)(=O)Nc2nccs2)c(C)c1 | 97 | 102 | 4 | 2 | i | x | x | x
CC(C)C[C@@H](C(=O)NC1CCN(Cc2ccccc2)CC1)N1C(=O)N2CCc3c([nH]c4ccccc34)[C@@]2(C)C1=O | 108 | 142* | 35 | 20 | i | 135 | 26 | 109
COCc1cc(N2CCN(c3ccccc3F)CC2)nc(-c2ccccc2)n1 | 4.0*[inhibitor] | 6.0*[inhibitor] | 6 | -19 | i | 103 | -1 | 102
Cc1ccc(OCCn2ccnc2)c([N+](=O)[O-])c1 | 108 | 136* | -6 | 21 | i | 101 | 5 | 102
CCN(CC)CCN1C(=O)/C(=C\c2ccc(Cl)c([N+](=O)[O-])c2)SC1=Nc1ccc(OC)cc1 | 109 | 197* | 13 | 36* | i | 154 | 25 | 108
COc1ccccc1NC(=O)CC1SC(=N)N(c2ccccc2)C1=O (stereo unspecified) | 103 | 104 | 2 | 3 | i | x | x | x
Cc1ccc(-c2c(C(=O)N/N=C/c3ccoc3)nnn2-c2nonc2N)cc1 | 95 | 93 | -12 | -6 | i | x | x | x
COc1ccc(OC)c(NC(=O)c2cc(S(=O)(=O)N(C)C)ccc2N2CCCC2)c1 | x | x | -4 | x | i | x | x | x
O=C(Nc1cccc(-n2cnnn2)c1)c1cnccc1Cl | 103 | 110 | 5 | 6 | i | x | x | x
O=C(O)c1ccc(N2C(=O)/C(=C/C=C/c3ccccc3)SC2=S)cc1 | 95 | 95 | -10 | -1 | i | x | x | x
CCOc1ccc(Oc2c(/C=N/NC(=O)C3CC3)c(C)nn2-c2ccccc2)cc1 | 131* | 102 | -6 | -2 | i | 83 | -20 | 84
CCOC(=O)c1c(-c2cccc3ccccc23)csc1NC(=O)C1C2CCC(O2)C1C(=O)O (stereo unspecified) | 113 | 100 | -9 | -1 | i | x | x | x
COCCCNC(=O)CN(Cc1ccccc1)S(=O)(=O)c1ccccc1 | 103 | 108 | 1 | 27* | i | 104 | 2 | 102
CN1C(=O)C(CC(=O)N2CCN(C(c3ccccc3)c3ccccc3)CC2)N(C)C1=O (stereo unspecified) | 1.0*[inhibitor] | 1.0*[inhibitor] | -4 | -17 | i | 105 | 2 | 102
Cc1ccc2c(c1)C1NC(=S)NC(C)(O2)C1C(=O)Nc1ccc(Cl)cc1 (stereo unspecified) | 146* | 102 | -21 | 0 | i | 104 | 3 | 108
CC(=Nc1ccccc1)C1=C(O)CCCC1=O | 136* | 105 | 4 | 1 | i | 97 | -1 | 93
CCO/N=C(/c1nonc1N)N1CCN(c2ccc([N+](=O)[O-])cc2)CC1 | 129* | 118 | -5 | 5 | i | 103 | 6 | 108
